# Source: PubChem BioAssay
# Where “and” joins values, the source holds several entries; their conditions need not be identical. Equal entries are not always repeated. Results filed as inconclusive are left out. Calls of active or inactive are those of the source. Cut-off read from the data, not from the text of the source, unless noted: active = inhibition above about 80%; inactive = the rest.
# Legend:
# [1] = growth inhibition of DIPG glioma cells, dose response, cell-based, SU-DIPG-XIII, MIPE4.0, CellTiter-Glo, qHTS (AID 1347061; cut-off not given, nearly all actives have AC50 up to about 37 µM;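 note: cells exposed to compound for 48 hours before readout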); conditions: SU-DIPG-XIII viability, CellTiter-Glo ATP luminescence
# [2] = growth inhibition of DIPG glioma cells, dose response, cell-based, SU-DIPG-IV, MIPE4.0, CellTiter-Glo, qHTS (AID 1347063; cut-off not given, nearly all actives have AC50 up to about 30 µM;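 note: compound exposure lasted 48 hours before the viability readout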); conditions: SU-DIPG-IV viability, CellTiter-Glo ATP luminescence
# [3] = viability loss in pontine glioma line – cell-based, SU-DIPG-XXV, MIPE5.0, CellTiter-Glo, qHTS, dose response (AID 1347065; cut-off not given, nearly all actives have AC50 up to about 26 µM;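 note: cells exposed to compound for 48 hours before ATP readout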); conditions: CellTiter-Glo ATP luminescence
# [4] = JHH-DIPG-1 glioma cell viability, MIPE5.0 library, CellTiter-Glo luminescence, qHTS (AID 1347067; cut-off not given, nearly all actives have AC50 up to about 26 µM;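 note: cells exposed to compound for 48 hours before readout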); conditions: JHH-DIPG-1 glioma viability, CellTiter-Glo ATP luminescence
# [5] = sensitizers of A549 cells to miR-34 induction, primary screen, imaging, A549 dox-inducible miR-34, nuclei and caspase counts (AID 1347080;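 active = compounds whose cell count with miR-34 switched on is under 0.7 times the count with it off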); conditions: A549 miR-34 inducible, Hoechst nuclei count, 48 h
# [6] = modifiers of HSF1 nuclear foci, imaging, Selleck Cancer Library (AID 1347162; in the data active = plate-normalised HSF1 focus index below about 0.46); conditions: human cells, at 10 µM; SSMD: measured here: HSF1 foci SSMD mean; cell count: measured here: cell number; plate-normalised HSF1 focus index: stronger effect = lower value
# [7] = LFS_MB_P medulloblastoma growth inhibition, cell-based, chromothripsis tumors, cisplatin or BGB combos (AID 1671449); conditions: LFS_MB_P medulloblastoma cells;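 note: cells exposed for 96 hours; 0% = vehicle DMSO and 100% = killing by high DMSO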
# [8] = HDN33 neuroblastoma growth inhibition, cell-based, chromothripsis tumors, cisplatin or BGB combos (AID 1671450); conditions: HDN33 neuroblastoma cells, stronger effect = higher value;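 note: cells exposed to compound for four days; 0% = vehicle DMSO and 100% = cell killing by high DMSO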
# [9] = ICB984 medulloblastoma cell growth inhibition, synergistic combos for chromothripsis tumors, cisplatin or BGB combos (AID 1671451; call rule not given here;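 note: cells exposed for 96 hours before readout; 0% = vehicle DMSO and 100% = killing by high DMSO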); conditions: ICB984 medulloblastoma cells, drug combinations, stronger effect = higher value
# [10] = LFS_MB_1R medulloblastoma cell growth inhibition, synergistic combos for chromothripsis tumors, cisplatin or BGB combos (AID 1671452); conditions: LFS_MB_1R medulloblastoma cells, stronger effect = higher value;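 note: cells exposed for 96 hours before readout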
# [11] = HTB85 osteosarcoma cell growth inhibition, synergistic combos for chromothripsis tumors, BGB or cisplatin IC20 combos (AID 1671453); conditions: HTB85 osteosarcoma cells, drug combinations, stronger effect = higher value;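 note: cells exposed for 96 hours before readout; 0% = vehicle DMSO and 100% = high DMSO killing control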
# [12] = MDA-MB-436 breast carcinoma cell growth inhibition, synergistic combos for chromothripsis tumors, BGB or cisplatin combos (AID 1671458; call rule not given here;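 note: cells exposed for 96 hours; 0% = vehicle DMSO and 100% = killing by high DMSO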); conditions: MDA-MB-436 breast carcinoma growth inhibition, drug combinations, stronger effect = higher value
# [13] = growth inhibition of BT084 medulloblastoma cells, cell-based, ICGC_MB145, cisplatin and BGB IC40 combos (AID 1671461); conditions: drug combinations, stronger effect = higher value;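 note: cells exposed to drugs for 96 hours; 0% = vehicle DMSO and 100% = high DMSO full killing control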
# [14] = growth inhibition of RCMB18 medulloblastoma cells, cell-based, cisplatin and BGB IC40 combos (AID 1671462); conditions: stronger effect = higher value;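 note: cells exposed to compound for four days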
# [15] = growth inhibition of CRL1545 osteosarcoma cells, cell-based, cisplatin and BGB IC20 combos (AID 1671464); conditions: stronger effect = higher value;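 note: cells exposed to compound for 96 hours before readout; 0% = vehicle DMSO and 100% = high DMSO killing control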
# [16] = measured here: combination with BGB IC40, at 0.05 µM
# [17] = measured here: with BGB IC20 combination, at 0.5 µM
# [18] = measured here: with cisplatin IC20 combination, at 0.5 µM
# [19] = measured here: combination with cisplatin, at 0.5 µM
smiles,measurement,setting,value
CC(C)(C)OC(=O)Nc1ccc(-c2cc(C(=O)NCCCCCCC(=O)NO)no2)cc1,AC50,[1],13.2 µM (active)
same,AC50,[2],2.64 µM (active)
same,AC50,[3],2.95 µM (active)
same,AC50,[4],3.72 µM (active)
same,fold change,"[5]; stronger effect = lower value, cell number ratio, induced over uninduced",1.08 (inactive)
same,fold change,[5]; measured here: relative caspase fold change +Dox/-Dox,1.18
same,cell count,"[5]; measured here: total cells with miR-34 induction, stronger effect = lower value",3170
same,cell count,[5]; measured here: total cells without miR-34 induction,2940
same,SSMD,[6],-0.325
same,cell count,[6],7020
same,plate-normalised HSF1 focus index,[6],0.983 (inactive)
same,inhibition,"[7]; at 0.5 µM, stronger effect = higher value",-18.3% (inactive) and -10.4% (inactive)
same,inhibition,"[7]; measured here: combination with BGB IC20, at 0.005 µM",-24.2% and -11.2%
same,inhibition,"[7]; measured here: combination with BGB IC40, at 0.005 µM",-24.3% and -8.96%
same,inhibition,[7]; [16],-25.1% and 5.48%
same,inhibition,"[7]; measured here: combination with cisplatin, at 0.5 µM, stronger effect = higher value",-19.2% and 23.7%
same,inhibition,"[7]; measured here: combination with cisplatin, at 5 µM, stronger effect = higher value",70% and 74.7%
same,inhibition,"[8]; BGB combo, at 5 µM",75.4% and 95.4%
same,inhibition,[8]; at 0.5 µM,-11.6% (inactive) and 3.28% (inactive)
same,inhibition,"[8]; cisplatin combo, at 5 µM",84.3% and 99.1%
same,inhibition,[8]; [17],-23% and -2.22%
same,inhibition,[8]; [18],1.12% and 13.2%
same,inhibition,"[8]; single agent, at 5 µM",86.2% and 98%
same,inhibition,"[9]; BGB IC20 combo, at 0.005 µM",-9.7% and -9.21%
same,inhibition,"[9]; BGB IC40 combo, at 0.005 µM",-27.3% and -46%
same,inhibition,"[9]; BGB IC40 combo, at 0.05 µM",38.6% and 39.7%
same,inhibition,[9]; at 0.5 µM,-16.4% (inactive) and -21.9% (inactive)
same,inhibition,"[9]; cisplatin combo, at 0.05 µM",35.7% and 37.3%
same,inhibition,"[9]; cisplatin combo, at 0.5 µM",-28% and -20.5%
same,inhibition,"[9]; cisplatin combo, at 5 µM",-41.9% and -70.6%
same,inhibition,"[9]; measured here: 5 uM single agent, at 5 µM",-17.6% and -12.3%
same,inhibition,[10]; at 0.5 µM,-23.9% (inactive) and 0.63% (inactive)
same,inhibition,[10]; [16],-39.1% and -9.87%
same,inhibition,[10]; [19],-43.1% and 4.1%
same,inhibition,"[10]; measured here: combination with cisplatin, at 5 µM",61.5% and 70.7%
same,inhibition,[11]; at 0.5 µM,-17.8% (inactive) and -4.69% (inactive)
same,inhibition,"[11]; measured here: with BGB IC20, at 0.5 µM",-25.7% and -17.1%
same,inhibition,"[11]; measured here: with BGB IC20, at 5 µM",49.9% and 86.7%
same,inhibition,"[11]; measured here: with cisplatin IC20, at 0.5 µM",-5.92% and 8.08%
same,inhibition,"[11]; measured here: with cisplatin IC20, at 5 µM",62.7% and 92.5%
same,inhibition,"[11]; single agent, at 5 µM",77.5% and 87.2%
same,inhibition,[12]; at 0.5 µM,-5.18% (inactive) and -14.7% (inactive)
same,inhibition,"[12]; measured here: BGB combination, at 0.5 µM",-6.05% and -29.4%
same,inhibition,"[12]; measured here: BGB combination, at 5 µM",54.7% and 62.5%
same,inhibition,"[12]; measured here: cisplatin combination, at 0.5 µM",-18.7% and -11.1%
same,inhibition,"[12]; measured here: cisplatin combination, at 5 µM",56.9% and 63%
same,inhibition,[13]; at 0.5 µM,9.8% (inactive) and 2.37% (inactive)
same,inhibition,"[13]; cisplatin combination, at 0.5 µM",8.11% and 13.2%
same,inhibition,"[13]; cisplatin combination, at 5 µM",29.8% and 83.8%
same,inhibition,"[13]; measured here: BGB IC40 combination 0.05 uM, at 0.05 µM",-31% and -31.3%
same,inhibition,"[13]; single agent, at 5 µM",33.2% and 32%
same,inhibition,[14]; at 0.5 µM,-13.3% (inactive) and 2% (inactive)
same,inhibition,"[14]; cisplatin combo, at 5 µM",55.6% and 86.3%
same,inhibition,"[14]; measured here: BGB IC40 combination, at 0.05 µM",43.9% and -7.68%
same,inhibition,[14]; [19],-24.8% and 36.6%
same,inhibition,"[14]; single agent, at 5 µM",42.9% and 30.3%
same,inhibition,[15]; at 0.5 µM,51.1% (inactive) and 53.4% (inactive)
same,inhibition,[15]; [17],34.6% and 54.1%
same,inhibition,[15]; [18],58.7% and 53.1%
same,inhibition,"[15]; single agent, at 0.05 µM",-13.9% and 7.41%
